These results are taken from PubChem BioAssay (NCATS).

Where “and” joins values, the source holds several entries; their conditions need not be identical. Equal values may be shown once. Records with an inconclusive call do not appear. Values without a mark were called inactive. Calls of active or inactive are those of the source. The call rests on the fitted dose curve; in most records, active means well fitted curve in the direction sought with a large enough effect; inconclusive means small, poorly fitted or top-dose-only effect, or another doubt; inactive means no such curve, though single readings can be large or run the other way.
On the % scale 0 is the no-effect control and ±100 the full control effect; potency means the concentration at half of the fitted maximal effect.

The assay in a line: qHTS Assay for Identifying Gametocytocidal Compounds (AID 743244).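 On max response: actives lower the fluorescent signal which means gametocytes are killed.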 The following applies: P. falciparum 3D7 stage III-V gametocytes, alamarBlue, 72 h; max response: active compounds read low. From the text: Malaria cases and deaths have dropped 50% in 29 countries since 2000 due to the combined effects of long-lasting insecticidal bednets, indoor residual spraying, and artemisinin-based combination therapies (ACTs). This success has raised hopes for malaria eradication and consequently stimulated interest in developing new reagents that block gametocyte transmission such as novel and safe gametocytocidal drugs. However, previous drug development efforts have focused primarily on the asexual parasites that cause symptoms, but not malaria transmission. Consequently, patients can remain infectious for weeks after the clearance of asexual parasites and clinical symptoms. To be transmitted from person to person via a mosquito, the parasites must switch from asexual to sexual development and produce male and female gametocytes. Malaria gametocytes consist of five stages (I, II, III, IV and V). The late stage gametocytes (III, IV and V) are difficult to be cultured in vitro and the long lifespan of mature gametocytes allows them being transmitted from host to mosquitoes unless they are completely eliminated by gametocytocidal agents. To identify gametocytocidal compounds which are capable of killing late stage P. falciparum gametocytes, a high throughput gametocyte viability assay was employed. This assay uses oxidoreduction indicator, alamarBlue, as a general measure of metabolic activity of gametocytes. Within live cells, the nonfluorescent resazurin is reduced to resorufin, a bright red fluorescence dye. Fluorescence decreases upon treatment of gametocytocidal compounds. P. falciparum gametocyte (3D7 strain) was used in this study.
The 1536-well gametocycidal viability assay was based on the previous method of Tanaka et al. Stage III-V gametocytes were tested against three compound libraries, including 4265 compounds from NCGC pharmaceutical collection, 400 from Malaria Box library, and 550 from an internal collection of kinase inhibitors. Briefly, 2.5 ul/well incomplete medium was dispensed into each well of 1,536-well plates using the Multidrop Combi followed by 23 nl compound transferring using the NX-TR Pintool (WAKO Scientific Solutions, San Diego, CA). Then, 2.5 ul/well of gametocytes was dispensed with a seeding density of 20,000 cells/well using the Multidrop Combi. The assay plates were incubated for 72 h at 37C with 5% CO2. After addition of 5 ul/well of 2X AlamarBlue dye (Life Technologies, cat. no. DAL1100), the plates were incubated for 24 h at 37C with 5% CO2 and then were read in a fluorescence detection mode (Ex = 525 nm, Em = 598 nm) on a ViewLux plate reader (PerkinElmer).
Regarding `CC1=C(C(=O)O)N2C(=O)[C@@H](NC(=O)[C@H](N)C3=CCC=CC3)[C@H]2SC1`, the max response is -5.14%. Regarding `Cc1c(C(=O)NN2CCCCC2)nn(-c2ccc(Cl)cc2Cl)c1-c1ccc(Cl)cc1`, the max response was 2.34%. As to `O=c1cc(N2CCOCC2)oc2c(-c3ccccc3)cccc12`, the max response is 3.56%. `O=C1c2c(O)cc(O)cc2OC(c2ccc(O)c(O)c2)C1O` (stereo not given): the max response was -8.7%. Regarding `Nc1nc(N)c(N=O)c(OCC2CCCCC2)n1`, the max response is 15%.

With `O=C(NC(Cc1cc(=O)[nH]c2ccccc12)C(=O)O)c1ccc(Cl)cc1` (stereo not given), the max response was 22.1%. For the compound `NNc1nncc2ccccc12`, the max response was -0.582% and 32.1%. Regarding `Nc1nc(Cl)nc2c1ncn2[C@H]1C[C@H](O)[C@@H](CO)O1`, the max response was 30.7% and 5.06%. For `CNC[C@H](O)c1ccc(O)c(O)c1`, the max response was -9.4% and 18.5%.

Take `O=C(O)CCNC(=O)c1ccc(N=Nc2ccc(O)c(C(=O)O)c2)cc1`: the max response was 7.5%. On to `S=c1nc[nH]c2nc[nH]c12`, for which the max response was 21.9% and -4.09%. Regarding `CCOC(=O)C(C)Oc1cccc2c(=O)n(CC(=O)Nc3ccc4c(c3)OCCO4)ccc12` (stereo not given), the max response was 9.26%. For `CN(C)c1ccc(O)c2c1C[C@H]1C[C@H]3[C@H](N(C)C)C(=O)C(C(N)=O)=C(O)[C@@]3(O)C(=O)C1=C2O`, the max response was -5.16% and -5.04%. With `Cc1cc2c(s1)Nc1ccccc1N=C2N1CCN(C)CC1`, the max response was 2.02%.

With `C=C(c1ccc(C(=O)O)cc1)c1cc2c(cc1C)C(C)(C)CCC2(C)C`, the max response is 3.99%. As to `O=C(O)c1cccnc1Nc1cccc(C(F)(F)F)c1`, the max response is -9.57% and 27.4%.

For the compound `CC1=C(C)C(=O)C(C(CCCCCC(=O)O)c2ccccc2)=C(C)C1=O` (stereo not given), the max response is -7.88%. Take `CS(=O)(=O)OCCCCOS(C)(=O)=O`: the max response was 7.28%. Regarding `CC(C)Oc1ccc2c(=O)c(-c3ccccc3)coc2c1`, the max response is -8.04% and -1.57%. For `O=c1oc2cc(O)ccc2s1`, the max response is -6.04%. Turning to `Cc1ccc(NC(=O)c2ccc(CN3CCN(C)CC3)cc2)cc1Nc1nccc(-c2cccnc2)n1`, the Potency was 12.6 µM (active). As to `O=C(c1ccccc1)c1ccc2n1CCC2C(=O)O` (stereo not given), the max response is 44.1% and 46.1%. On the same count and under the same terms, under `O=C(O)c1cc(=O)c2c(OCC(O)COc3cccc4oc(C(=O)O)cc(=O)c34)cccc2o1` stands 10.5%; under `CCCCc1ccc2nc(NC(=O)OC)[nH]c2c1`, 5.64%. On to `O=C(CCc1ccc(O)cc1)c1c(O)cc(O)cc1O`, for which the max response is 19.3%. As for `COC(=O)C1=C(C)NC(C)=C(C(=O)OC(C)C)C1c1cccc2nonc12` (stereo not given), the max response was 3.5%. For `CCOc1cc(CC(=O)N[C@@H](CC(C)C)c2ccccc2N2CCCCC2)ccc1C(=O)O`, the max response is 1.56%. With `COc1ccc(C2(C#N)CCC(C(=O)O)CC2)cc1OC1CCCC1` (stereo not given), the max response is 4.12%. With `O=C(NCCO[N+](=O)[O-])c1cccnc1`, the max response was -6.52%.

Turning to `Cc1cc(=O)c2c(O)c3c(O)cc(=O)c4c3c3c(cc(O)c1c23)C(C)(C)C=4O`, the max response is -6.69%.

Consider `Cc1cc(O)c2c(c1)C(=O)c1cc(O)cc(O)c1C2=O`, for which the max response is 14.5%.

For the compound `O=P(O)(O)C(O)(Cn1ccnc1)P(=O)(O)O`, the max response was 13.2%.

In the case of `Cc1nc(-c2ccc(OCC(C)C)c(C#N)c2)sc1C(=O)O`, the max response was 55.3%. Take `O=C1c2ccccc2-c2n[nH]c3cccc1c23`: the max response is -3.57% and 13.7%.

`Nc1ccc(S(N)(=O)=O)cc1`: the max response was 6.71%.

With `COc1ccccc1N1CCN(CCN(C(=O)C2CCCCC2)c2ccccn2)CC1`, the max response was 6.13%. As to `O=C(O)c1cn(-c2ccc(F)cc2)c2cc(N3CCNCC3)c(F)cc2c1=O`, the max response was 2.27%. Turning to `COC(=O)N[C@H](C(=O)N[C@@H](Cc1ccccc1)[C@@H](O)CN(Cc1ccc(-c2ccccn2)cc1)NC(=O)[C@@H](NC(=O)OC)C(C)(C)C)C(C)(C)C`, the max response was -11.7%. The same measure, in the same setting: under `O=c1c(O)c(-c2cc(O)c(O)c(O)c2)oc2cc(O)cc(O)c12` stands 4.63%; under `c1ccc2[nH]c(-c3cscn3)nc2c1`, 16.1%.
